Measurements as given in PubChem BioAssay.
The source made the active and inactive calls.

Legend:
[1] = E. coli DRC41 culture turbidity changes, primary screen, E. coli filamentation inducer project, strain DRC41, OD650, 48 h (AID 1152);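 note: E. coli MC1000 strain DRC41 lacking acrAB efflux pump and sulA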; settings: E. coli DRC41 (acrAB sulA), higher = more signal, called active from +8 up or from −8 down
[2] = small-molecule binders of probe aLefty1, primary screen, biochemical, small-molecule microarray, 635/667 nm fluorescence (AID 1153); settings: higher = more signal;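 note: score merges spot fluorescence with signal-to-noise ratio from the scanned slide images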
[3] = PSAC antagonists in infected red cells, primary screen, cell-based, P. falciparum Indochina, OD700, 1 h (AID 1154); settings: P. falciparum Indochina infected RBC osmotic lysis, higher = more signal, called active from +8 up or from −8 down
[4] = PSAC antagonists in infected red cells, primary screen, cell-based, P. falciparum Indochina, OD700, 2 h (AID 1155);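 note: lysis reports solute entry through the parasite surface anion channel PSAC; channel blockers reduce lysis of infected cells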; settings: P. falciparum Indochina infected erythrocytes, osmotic lysis OD700; higher = more signal, called active from +8 up or from −8 down
[5] = osmotic lysis modulators in infected erythrocytes, primary screen, PSAC antagonist project, cell-based, P. falciparum Indochina, OD700, 3 h (AID 1156); settings: higher = more signal, called active from +8 up or from −8 down
[6] = PSAC antagonists in infected red cells, primary screen, cell-based, P. falciparum Indochina, OD700, 18 h (AID 1157); settings: P. falciparum Indochina infected erythrocytes, osmotic lysis OD700, 18 h; higher = more signal, called active from +8 up or from −8 down
[7] = modulators of S6 phosphorylation in cells, primary screen, cell-based, A549, cytoblot, luminescence, serum-stimulated (AID 1158); settings: A549 phospho-S6 cytoblot, 5 h, higher = more signal;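 note: serum-stimulated A549 lung adenocarcinoma cells; signal is phosphorylated S6 detected by cytoblot immunostaining with HRP secondary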
[8] = biological target: NADPH oxidase 2 (Homo sapiens) (UniProt P04839); assay: NOX2-dependent H2O2 signal modulators, primary screen, NOX inhibitor project, cell-based, HEK293-NOX2, PMA-stimulated, Amplex Red fluorescence (AID 1159); settings: 45 min, higher = more signal, called active from +8 up or from −8 down; note: test concentration not given here
Chain of NADPH oxidase 2 (Homo sapiens) (P04839 whole entry, looked up): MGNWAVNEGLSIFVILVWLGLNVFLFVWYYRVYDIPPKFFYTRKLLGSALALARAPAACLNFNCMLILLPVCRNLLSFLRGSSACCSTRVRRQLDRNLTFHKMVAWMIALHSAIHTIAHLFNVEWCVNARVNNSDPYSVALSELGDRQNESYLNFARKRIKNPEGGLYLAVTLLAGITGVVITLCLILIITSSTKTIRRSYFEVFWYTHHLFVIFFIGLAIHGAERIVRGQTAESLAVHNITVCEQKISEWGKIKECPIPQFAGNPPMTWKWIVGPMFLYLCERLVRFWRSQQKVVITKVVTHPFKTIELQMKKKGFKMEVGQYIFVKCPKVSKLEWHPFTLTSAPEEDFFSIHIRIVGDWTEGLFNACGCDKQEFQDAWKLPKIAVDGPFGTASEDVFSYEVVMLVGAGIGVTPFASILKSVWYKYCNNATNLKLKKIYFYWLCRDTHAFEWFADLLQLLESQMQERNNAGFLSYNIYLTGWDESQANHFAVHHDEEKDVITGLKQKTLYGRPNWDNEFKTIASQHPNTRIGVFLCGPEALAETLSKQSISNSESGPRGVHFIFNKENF

[9] = biological target: NADPH oxidase 4 (Homo sapiens) (UniProt Q9NPH5); assay: NOX4-dependent H2O2 signal modulators, primary screen, NOX inhibitor project, cell-based, HEK293-NOX4, tetracycline-induced, Amplex Red fluorescence (AID 1160); settings: 45 min, higher = more signal, called active from +8 up or from −8 down
Chain of NADPH oxidase 4 (Homo sapiens) (Q9NPH5 whole entry, looked up): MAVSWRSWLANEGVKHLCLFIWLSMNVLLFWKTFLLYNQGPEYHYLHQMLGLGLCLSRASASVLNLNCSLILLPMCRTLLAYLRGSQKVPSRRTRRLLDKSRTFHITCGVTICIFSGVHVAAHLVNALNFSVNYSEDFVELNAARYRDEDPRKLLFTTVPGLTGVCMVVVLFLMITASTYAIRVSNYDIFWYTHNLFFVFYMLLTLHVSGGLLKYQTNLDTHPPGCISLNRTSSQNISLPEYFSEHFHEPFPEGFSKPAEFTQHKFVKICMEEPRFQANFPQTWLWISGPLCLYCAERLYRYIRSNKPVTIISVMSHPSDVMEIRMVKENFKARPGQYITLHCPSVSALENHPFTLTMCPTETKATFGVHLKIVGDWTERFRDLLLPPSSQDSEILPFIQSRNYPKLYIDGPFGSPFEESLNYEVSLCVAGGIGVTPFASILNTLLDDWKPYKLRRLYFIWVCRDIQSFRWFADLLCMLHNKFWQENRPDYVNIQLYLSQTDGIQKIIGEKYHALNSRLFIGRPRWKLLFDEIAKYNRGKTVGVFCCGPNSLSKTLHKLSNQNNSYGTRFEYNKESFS

[10] = biological target: NADPH oxidase 5 (Homo sapiens) (UniProt Q96PH1); assay: NOX5-dependent H2O2 signal modulators, primary screen, NOX inhibitor project, cell-based, HEK293-NOX5, Amplex Red fluorescence (AID 1161); settings: HEK293-NOX5, ionomycin, 45 min, higher = more signal
Chain of NADPH oxidase 5 (Homo sapiens) (Q96PH1 whole entry, looked up): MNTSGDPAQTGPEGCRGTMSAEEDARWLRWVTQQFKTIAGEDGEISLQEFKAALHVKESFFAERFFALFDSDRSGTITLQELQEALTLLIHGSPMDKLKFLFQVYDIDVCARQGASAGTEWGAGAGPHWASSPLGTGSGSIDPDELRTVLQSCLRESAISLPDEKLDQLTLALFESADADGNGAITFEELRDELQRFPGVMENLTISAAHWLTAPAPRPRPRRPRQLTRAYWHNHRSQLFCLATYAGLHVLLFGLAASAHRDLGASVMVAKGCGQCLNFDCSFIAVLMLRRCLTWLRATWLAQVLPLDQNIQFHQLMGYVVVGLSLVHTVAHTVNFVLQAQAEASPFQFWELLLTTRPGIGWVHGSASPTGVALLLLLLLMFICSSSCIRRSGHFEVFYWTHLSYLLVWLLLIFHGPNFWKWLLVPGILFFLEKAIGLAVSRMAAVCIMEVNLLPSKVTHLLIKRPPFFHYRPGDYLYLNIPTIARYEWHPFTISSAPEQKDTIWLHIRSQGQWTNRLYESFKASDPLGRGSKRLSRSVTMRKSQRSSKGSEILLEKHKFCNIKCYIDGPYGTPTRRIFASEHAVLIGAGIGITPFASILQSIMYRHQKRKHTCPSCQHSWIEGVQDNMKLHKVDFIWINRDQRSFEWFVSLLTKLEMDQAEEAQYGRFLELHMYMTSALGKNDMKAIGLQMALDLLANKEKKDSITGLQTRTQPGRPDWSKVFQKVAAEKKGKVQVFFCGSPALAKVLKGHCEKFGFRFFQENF

[11] = A549 cell viability effects, profiling panel, calcein-AM fluorescence, 48 h, basal (AID 1162); settings: higher = more signal; note: test concentration not given here
[12] = adipocyte viability effects, profiling panel, cell-based, 3T3-L1 adipocytes, calcein-AM fluorescence, 48 h, basal (AID 1163); settings: 3T3-L1 adipocytes viability, higher = more signal; note: test concentration not given here
[13] = HepG2 cell viability effects, profiling panel, calcein-AM fluorescence, 48 h, basal (AID 1164); settings: higher = more signal; note: test concentration not given here
[14] = MM1S cell viability effects, profiling panel, calcein-AM fluorescence, 48 h, basal (AID 1165); settings: higher = more signal;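 note: viability of MM1S multiple myeloma cells under basal unstimulated conditions; test concentration not given here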
[15] = basal RPMI8226 viability, no added stimulus, profiling panel, cell-based, calcein-AM fluorescence, 48 h, PK04 Diversity Set (AID 1166); settings: RPMI8226 myeloma viability, higher = more signal;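 note: cells grown under basal conditions without added stimulus; test concentration not given here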
[16] = basal HepG2 mitochondrial membrane potential changes, profiling panel, cell-based, JC-1 fluorescence, 24 h, 100 nL compound (AID 1167); settings: higher = more signal; note: test concentration not given here
[17] = basal 3T3-L1 adipocyte mitochondrial potential changes, profiling panel, cell-based, JC-1 fluorescence, 3T3-L1 adipocytes, 24 h, 100 nL compound (AID 1168); settings: JC-1 mitochondrial fluorescence, higher = more signal, called active from +8 up or from −8 down; note: test concentration not given here
[18] = basal RPMI8226 mitochondrial membrane potential changes, profiling panel, cell-based, JC-1 fluorescence, 24 h, 100 nL compound (AID 1169); settings: RPMI8226 myeloma, JC-1 mitochondrial potential fluorescence, higher = more signal; note: test concentration not given here
[19] = basal MM1S mitochondrial membrane potential changes, profiling panel, cell-based, JC-1 fluorescence, 24 h, 100 nL compound (AID 1170); settings: higher = more signal; note: test concentration not given here
[20] = A549 lung cancer cell viability effects, profiling panel, resazurin fluorescence, 24 h, PK04 Diversity Set (AID 1171); settings: higher = more signal, called active from +8 up or from −8 down; note: test concentration not given here

Row | Structure (SMILES) | z-score [1] | composite z-score [2] | z-score [3] | z-score [4] | z-score [5] | z-score [6] | z-score [7] | z-score [8] | z-score [9] | z-score [10] | z-score [11] | z-score [12] | z-score [13] | z-score [14] | z-score [15] | z-score [16] | z-score [17] | z-score [18] | z-score [19] | z-score [20]
1 | CCCC=C(CCC)[C@@H](NC(=O)c1ccco1)c1ccc(C(=O)OC)cc1 | -1.68 (inactive) | 0.48 | -0.687 (inactive) | 0.324 (inactive) | 0.893 (inactive) | 1.11 (inactive) | -0.277 | -0.0272 (inactive) | 1.46 (inactive) | 1.99 | -4.29 | -1.72 | -5.68 | -3.26 | -4.76 | -4.88 | -0.458 (inactive) | -0.736 | -2.86 | 6.91 (inactive)
2 | Cc1c(NC(=O)/C(C#N)=C/c2ccc(Cl)cc2)c(=O)n(-c2ccccc2)n1C | 0.764 (inactive) | 0.0042 | 6.41 (inactive) | -0.238 (inactive) | -0.597 (inactive) | -1.44 (inactive) | 0.776 | -2.29 (inactive) | -0.376 (inactive) | 1.22 | 1.48 | 0.22 | 0.115 | 0.69 | -2.03 | 0.497 | 0.585 (inactive) | -0.0999 | -0.512 | -0.354 (inactive)
3 | CC1CC/C=C\[C@H]2OC34C=CCN(CCN5CCOCC5)C(=O)[C@H]3N(CCCCCCO)C(=O)[C@@H]4C2C(=O)O1 (stereo not given in full) | -0.044 (inactive) | -0.187 | 0.592 (inactive) | 0.267 (inactive) | 0.215 (inactive) | 0.182 (inactive) | -0.375 | 0.726 (inactive) | -0.0532 (inactive) | 1.96 | 0.919 | 0.24 | 1.1 | 1.42 | -0.575 | 0.37 | -0.44 (inactive) | -0.0357 | 0.606 | -0.116 (inactive)
4 | C#CCN([C@H](/C=C/C1CC1)[C@@H](O)Cc1ccccc1)[C@@H](Cc1ccccc1)C(=O)OC | 1.3 (inactive) | 0.0531 | 2.62 (inactive) | 1.78 (inactive) | -0.345 (inactive) | 1.28 (inactive) | 0.296 | -0.293 (inactive) | 0.396 (inactive) | -2.6 | -0.509 | -0.129 | -0.0708 | -1.2 | -2.55 | 3.34 | 0.292 (inactive) | -0.842 | -1.33 | 3.31 (inactive)
5 | COC(=O)[C@@]1(Cc2ccc(OC)cc2)[C@@H]2[C@@H](CC(=O)[C@H]2CC(=O)C(=O)N2CCCC2)CN1C(=O)c1ccccc1 | -1.17 (inactive) | 2.14 | 4.55 (inactive) | 0.989 (inactive) | 1.07 (inactive) | 0.986 (inactive) | 0.0676 | -0.204 (inactive) | 0.65 (inactive) | 0.26 | -0.515 | 0.745 | 0.681 | -2.61 | -2.94 | 0.74 | -1.62 (inactive) | -1.01 | -0.787 | -0.189 (inactive)
6 | CC(C)C[C@@H]1NC(=O)C([C@@H](C)OCc2ccccc2)NC(=O)[C@@]23C(=O)N[C@@H](Cc4ccccc4)C2[C@H](C)[C@@]2(C)O[C@H]2C3/C=C/CC/C=C/CNC1=O (stereo not given in full) | 0.757 (inactive) | -0.164 | 1.35 (inactive) | -0.601 (inactive) | -0.0722 (inactive) | -1.61 (inactive) | 0.189 | 0.681 (inactive) | 0.98 (inactive) | -0.24 | -0.638 | 1.58 | 0.0538 | -1.31 | -2.32 | 2 | 0.17 (inactive) | -0.478 | -0.638 | -0.785 (inactive)
7 | O=C1O[C@@H](c2ccccc2)[C@@H](c2ccccc2)N2[C@@H](c3ccc(O)cc3)[C@]3(C(=O)Nc4ccc(C#CC5=CCCCC5)cc43)[C@@H](C(=O)N3CCCCCCC3)[C@H]12 | 1.3 (inactive) | 2.57 | -0.781 (inactive) | -1.2 (inactive) | -0.993 (inactive) | -2.4 (inactive) | 2.98 | 0.682 (inactive) | 0.597 (inactive) | 1.56 | -0.361 | 0.967 | 0.606 | 0.212 | -1.72 | 0.41 | 0.571 (inactive) | -0.527 | 0.135 | -0.77 (inactive)
8 | C=CC(CO)NC(=O)OCC1c2ccccc2-c2ccccc21 (stereo not given) | -0.878 (inactive) | -0.188 | -0.0039 (inactive) | -0.124 (inactive) | -1.03 (inactive) | 0.182 (inactive) | 0.078 | -0.385 (inactive) | 0.0866 (inactive) | 0.23 | -0.454 | 0.351 | -0.479 | -1.07 | 0.0644 | -0.692 | 0.386 (inactive) | 0.534 | 0.128 | -0.62 (inactive)
9 | C=C(COC)/C(=C/C[C@H](OC(=O)c1ccncc1)c1ccc(OCCO)cc1)c1cc(C(=O)OC)ccc1OC | 1.79 (inactive) | 0.0999 | 21.4 (active) | 2.24 (inactive) | 2.31 (inactive) | -1.02 (inactive) | 0.876 | -3.16 (inactive) | -1.49 (inactive) | -2.53 | -0.313 | 1.7 | -0.842 | -1.18 | -0.443 | 1.37 | -0.4 (inactive) | 0.368 | 0.0527 | 1.29 (inactive)
